Screening data deposited in PubChem by National Center for Advancing Translational Sciences (NCATS).
This is a sample that favours compounds with a hit; in the whole collection about 10% have one here.
HEK cytotox = kills HEK 293 cells | HEK 293 viability, ATP luminescence (CellTiter-Glo), 48-72 h | Potency, µM (series often up to 115 µM), without a hit: at the top dose activity change, negative = cytotoxicity, hits mostly inhibitors | hit rate 6.6% among 94,000 | AID 1345083; note: % is set by controls: 0 for no effect and ±100 for the full control effect; nearly all actives have a fitted effect of over 60% in size
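Luminescence from cellular ATP, measured with CellTiter-Glo, indicates HEK 293 viability. Cells plated at 250 cells/well are treated with compound for 48 or 72 hr at 37 degree Celsius before reagent addition.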
NPR1 antag = human Npr1 receptor antagonism; P16066; HEK293 hNpr1 GloSensor cGMP, ANP-stimulated luminescence; Potency, µM (series often up to 46.3 µM), for the others: top-dose activity change, negative = inhibition, hits mostly inhibitors; hit rate 1.6% among 76,000; calls by dose curve; note: % is set by controls: 0 for no effect and ±100 for the full control effect; nearly all actives have a fitted effect of over 60% in size
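Compound pre-incubated 30 min at room temperature on GloSensor-loaded HEK293 cells stably carrying hNpr1 and the pGS-40F cGMP biosensor. Stimulation uses hNppA at 0.1 nM final; luminescence is taken at baseline and 20 min post-agonist.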
NIH3T3 tox = kills NIH 3T3 cells. Potency, µM (titrated, usually from 96.7 µM), inactives show top-dose activity change, negative = cytotoxicity, actives largely listed as inhibitors. AID 1345082. NIH 3T3 viability, CellTiter-Glo ATP luminescence, 48-72 h. hit rate 4.3% among 94,000; note: % is set by controls: 0 for no effect and ±100 for the full control effect; nearly all actives have a fitted effect of over 55% in size
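ATP-dependent luminescence (CellTiter-Glo) served as the viability signal for NIH 3T3 cells treated with compound for 48 or 72 hr at 37 °C.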
GPT2 inh = GPT2 alanine aminotransferase inhibition. hit rate 0.25% among 100,000. Recombinant GPT2, coupled pyruvate oxidase/HRP Amplex Red fluorescence. Q8TD30. Potency, µM (doses to about 57.7 µM), inactives show at the highest dose activity change, negative = inhibition, hits mostly inhibitors; note: % is set by controls: 0 for no effect and ±100 for the full control effect; nearly all actives have a fitted effect of over 60% in size
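Fluorescence of coupled pyruvate oxidase/HRP/Amplex Red system (50uM Amplex, 30 min, dark) reports pyruvate formed by GPT2. Enzyme reaction: 10ng/uL GPT2, 2mM L-alanine, 250uM a-KG, 30 min room temperature, pH 7.5; 50uM AOA control.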
FLuc inh-1 = blocks purified firefly luciferase enzyme activity | Potency, µM (titrated, usually from 115 µM), most hits filed as inhibitors | purified P. pyralis luciferase, luminescence, biochemical | P08659 | AID 1347043 | hit rate 2.5% among 76,000; note: % is set by controls: 0 for no effect and ±100 for the full control effect; nearly all actives have a fitted effect of over 65% in size
Target sequence (P08659 whole entry, looked up): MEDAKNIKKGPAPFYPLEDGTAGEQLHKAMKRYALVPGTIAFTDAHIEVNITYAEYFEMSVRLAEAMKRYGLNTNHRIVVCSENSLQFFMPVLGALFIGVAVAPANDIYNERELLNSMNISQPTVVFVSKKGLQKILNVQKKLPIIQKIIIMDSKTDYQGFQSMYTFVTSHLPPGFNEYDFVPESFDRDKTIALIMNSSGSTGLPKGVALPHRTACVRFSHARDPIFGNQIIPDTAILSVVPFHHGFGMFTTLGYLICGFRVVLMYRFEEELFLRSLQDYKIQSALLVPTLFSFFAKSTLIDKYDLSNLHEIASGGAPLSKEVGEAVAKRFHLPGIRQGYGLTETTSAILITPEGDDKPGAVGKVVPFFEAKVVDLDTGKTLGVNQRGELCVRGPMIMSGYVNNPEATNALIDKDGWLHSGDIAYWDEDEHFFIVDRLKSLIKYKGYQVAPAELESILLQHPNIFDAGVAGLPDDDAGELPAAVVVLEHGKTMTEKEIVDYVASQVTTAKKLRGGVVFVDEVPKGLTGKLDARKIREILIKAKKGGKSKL
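Luminescence read by CCD imaging after purified firefly luciferase (10nM final) was added to substrate buffer holding 10uM D-luciferin and 10uM ATP, pH 7.5, pre-dosed with compound.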
FLuc SDR no ATP = firefly luciferase binding stabilization, ATP absent; shares compounds with FLuc inh-1; Purified FLuc-C-HiBiT, Nano-Glo HiBiT luminescence, no ATP; Potency, µM (titrated, usually from 32.7 µM), inactives show at the top dose activation (signal gain), hits mostly activators; hit rate 7.8% among 1,300; AID 1963318; note: nearly all actives have a fitted effect of over 55% in size
FLuc SDR ATP = firefly luciferase binding stabilization, ATP added | Potency, µM (highest dose often 32.7 µM), for inactives: at the highest dose activation (gain of signal), hits mostly activators | hit rate 8.7% among 1,300 | purified FLuc-C-HiBiT + ATP, HiBiT complementation luminescence | shares compounds with FLuc inh-1 | AID 1963319;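 note: signal reports ligand binding via conformational change of the enzyme rather than luciferase catalysis; % of control where 0% means no effect; nearly all actives have a fitted effect of over 55% in size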
FLuc inh-2 = firefly luciferase enzyme inhibition; shares compounds with FLuc inh-1; purified FLuc-C-HiBiT enzyme, luciferin luminescence; Potency, µM (doses to about 32.7 µM), without a hit: at the highest dose activity change, negative = inhibition, actives largely listed as inhibitors; hit rate 42% among 1,300; AID 1963320; note: % is set by controls: 0 for no effect and ±100 for the full control effect; nearly all actives have a fitted effect of over 70% in size
* marks the source's active call; other numbers are inactive results; i = inactive; u = inconclusive; x = not tested or not shown; [ ] = another dose, or the depositor's remark. Unless noted, calls come from the whole dose curve; as a rule, active = well fitted curve in the direction sought with a large enough effect; inconclusive = small, poorly fitted or top-dose-only effect, or another doubt; inactive = no such curve, though single readings can be large; an effect the other way counts as inactive or inconclusive. Potency is the fitted concentration of half-maximal effect.

SMILES | HEK cytotox | NPR1 antag | NIH3T3 tox | GPT2 inh | FLuc inh-1 | FLuc SDR no ATP | FLuc SDR ATP | FLuc inh-2
O=C(NCc1ccccc1Cl)C1CCN(C(=O)c2ncn3c2COC(c2ccccc2)C3)CC1 (centres undefined) | 13% | -14% | 1% | u | 14µM* | 12% | u | u
COc1ccc(-c2ccc(C(=O)N3CCN([S+](=O)([O-])c4ccccc4)CC3)cc2)nn1 | u | x | -23% | x | x | x | x | x
O=C(NC1CCCCC1)N1Cc2[nH]cnc2C[C@H]1c1nc(-c2ccc(Cl)cc2)no1 | i | -5%[70.6 µM] | -27%[174 µM] | -24%[88.5 µM] | u | x | x | x
Cn1ncc2c(C(=O)N3CCC(C#N)CC3)cc(-c3ccc(Cl)cc3Cl)nc21 | u | x | -32% | -44% | x | x | x | x
O=C(NC1CCCc2ccccc21)C1(c2ccc(Cl)cc2)CCOCC1 (centres undefined) | -43% | x | -36% | x | x | x | x | x
O=C(NCCCc1ccccc1)C1CCc2nnc(C3CCN([S+](=O)([O-])c4ccccc4Cl)CC3)n21 (centres undefined) | -18% | x | u | 5% | x | x | x | x
N#CC1CCN(C(=O)C2CCCN2Cc2ccc(-c3cncnc3)cc2)CC1 (centres undefined) | 3% | x | -8% | i | x | x | x | x
COc1cccc(CN(C)CC(C)N2CCOCC2)c1O (centres undefined) | i | -3% | -2% | -4% | i | x | x | x
Cc1cc(-c2cc3c(cn2)CN(Cc2nccn2C)CCN3)ccn1 | x | x | x | x | x | 18%[49.3 µM] | 13%[49.3 µM] | u
COc1ccc(-c2nc(C3CC3)nc3c2CN([S+](=O)([O-])c2cccs2)CC3)cc1 | -28% | x | u | -2% | x | x | x | x
Cc1nn(-c2ccccc2)c2c1C(C(C)C)N(C1CN([S+](=O)([O-])C(C)C)C1)C2=O (centres undefined) | -13% | x | -19% | x | x | x | x | x
CCOc1cc(C(=O)N2CCC[C@H]2c2nc(-c3ccccc3Cl)no2)cc(OCC)c1OCC | u | 2% | u | i | i | x | x | x
CSCC(=O)Nc1nn(-c2ccc(F)cc2)c2cccc(N3CCOCC3)c12 | u | u | u | -21% | 6.3µM* | 23% | 16% | u
COC(=O)CNC(=O)c1cccc(-c2ccc(OC)nn2)c1 | i | x | -8%[138 µM] | x | x | x | x | x
COc1cccc(-c2nc(-c3ccc(C(=O)O)cc3)no2)c1 | x | x | x | x | x | u | 0.88µM* | 0.79µM*
COc1ccc(Nc2ccnc(N3CCC(NC(=O)c4ccccc4Cl)CC3)n2)cc1 | 40µM* | x | u | i | x | x | x | x
O=C(c1cccc(O)c1)N1CCc2c(n(Cc3cccnc3)n(-c3ccccc3)c2=O)C1 | i | 2%[70.6 µM] | u | 3%[88.5 µM] | i | x | x | x
COc1cc(F)cc(-c2ncc3c(n2)OCCN(Cc2ccc(F)cc2F)C3=O)c1 | u | u | u | -3%[88.5 µM] | i | x | x | x
O=C(Nc1ccc(F)cc1)C1CCN(C(=O)c2ncn3c2COC(c2ccccc2)C3)CC1 (centres undefined) | -30% | u | -31% | 2% | 1.6µM* | 9% | 1.1µM* | 1.8µM*
O=C(C1CCCN1C(=O)c1ccccc1F)N1CCC(c2nc3ccncc3[nH]2)C1 (centres undefined) | -3% | x | 0% | 4% | x | x | x | x
COC[C@@H]1CN(Cc2ccc(OC)c(C)c2)C[C@H]1C(=O)N(C)C | -15% | -8% | 3% | i | i | x | x | x
